Reference: PubChem BioAssay (NCATS)
Values joined by “and” are separate entries in the source; they are usually repeats but may differ in a detail not shown here. Identical values can stand only once. Records with an inconclusive call do not appear. Where a call stands in place of a potency, no number is given. Some compounds were tested as several samples or in several runs, with calls that do not always agree. Active and inactive are the calls of the source. Calls come from the whole dose curve; as a rule, active = well fitted curve in the direction sought with a large enough effect; inconclusive = small, poorly fitted or top-dose-only effect, or another doubt; inactive = no such curve, though single readings can be large; an effect the other way counts as inactive or inconclusive.

Key:
[1] = S16 Schwann cell viability assay (CellTiter-Glo assay) (AID 624031);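 note: cellular ATP luminescence as a viability measure; nearly all actives have a fitted effect of over 70% in size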
In short: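 Untransfected S16 rat Schwann cells; compound 24 h, 37 °C/5% CO2; CellTiter-Glo ATP luminescence. % activity vs no-cell wells and DMSO controls (0%); concentration-effect curves classed by r2, response magnitude, activity.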

AS120 = test: qHTS profiling for inhibitors of Plasmodium falciparum proliferation (AID 504749); note: nearly all actives have a fitted effect of over 60% in size; note: potency is the fitted concentration of half-maximal effect; settings: P. falciparum in erythrocytes, SYBR Green DNA, 72 h; series mostly up to 28.7 µM
In short: (§1)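 Fluorescence of SYBR Green-bound parasite DNA, read at 485/535 nm, served as the growth measure. Infected erythrocytes were cultured with compound 72 h; artemisinin (0.29 uM) and DMSO wells defined the normalization range.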

ATS189 = test: as above; settings: P. falciparum in erythrocytes, SYBR Green DNA, 72 h; series mostly up to 28.7 µM
In short: as §1

CP194 = test: as above; settings: P. falciparum in erythrocytes, SYBR Green DNA, 72 h; series mostly up to 28.7 µM
In short: as §1

CP201 = test: as above; settings: P. falciparum in erythrocytes, SYBR Green DNA, 72 h; series mostly up to 28.7 µM
In short: as §1

CP203 = test: as above; settings: P. falciparum in erythrocytes, SYBR Green DNA, 72 h; series mostly up to 28.7 µM
In short: as §1

CP215 = test: as above; settings: P. falciparum in erythrocytes, SYBR Green DNA, 72 h; series mostly up to 28.7 µM
In short: as §1

CP217 = test: as above; settings: P. falciparum in erythrocytes, SYBR Green DNA, 72 h; series mostly up to 28.7 µM
In short: as §1

CP252 = test: as above; settings: P. falciparum in erythrocytes, SYBR Green DNA, 72 h; series mostly up to 28.7 µM
In short: as §1

CP265 = test: as above; settings: P. falciparum in erythrocytes, SYBR Green DNA, 72 h; series mostly up to 28.7 µM
In short: as §1

CP268 = test: as above; settings: P. falciparum in erythrocytes, SYBR Green DNA, 72 h; series mostly up to 28.7 µM
In short: as §1

CP291 = test: as above; settings: P. falciparum in erythrocytes, SYBR Green DNA, 72 h; series mostly up to 28.7 µM
In short: as §1

CP305 = test: as above; settings: P. falciparum in erythrocytes, SYBR Green DNA, 72 h; series mostly up to 28.7 µM
In short: as §1

CP325 = test: as above; settings: P. falciparum in erythrocytes, SYBR Green DNA, 72 h; series mostly up to 28.7 µM
In short: as §1

DIV30 = test: as above; settings: P. falciparum in erythrocytes, SYBR Green DNA, 72 h; series mostly up to 28.7 µM
In short: as §1

HB3 = test: as above; settings: P. falciparum in erythrocytes, SYBR Green DNA, 72 h; series mostly up to 28.7 µM
In short: as §1

PC15 = test: as above; settings: P. falciparum in erythrocytes, SYBR Green DNA, 72 h; series mostly up to 28.7 µM
In short: as §1

SC27B = test: as above; settings: P. falciparum in erythrocytes, SYBR Green DNA, 72 h; series mostly up to 28.7 µM
In short: as §1

TAB109 = test: as above; settings: P. falciparum in erythrocytes, SYBR Green DNA, 72 h; series mostly up to 28.7 µM
In short: as §1

CP237 = test: as above; settings: P. falciparum in erythrocytes, SYBR Green DNA, 72 h; series mostly up to 28.7 µM
In short: as §1

Row | SMILES | Potency [1] | Potency (AS120) | Potency (ATS189) | Potency (CP194) | Potency (CP201) | Potency (CP203) | Potency (CP215) | Potency (CP217) | Potency (CP252) | Potency (CP265) | Potency (CP268) | Potency (CP291) | Potency (CP305) | Potency (CP325) | Potency (DIV30) | Potency (HB3) | Potency (PC15) | Potency (SC27B) | Potency (TAB109) | Potency (CP237)
1 | CCCCCOC(=O)Nc1nc(=O)n(C2O[C@H](C)[C@@H](O)[C@@H]2O)cc1F (some centres not stated) | inactive | inactive | inactive | inactive | inactive | inactive | inactive | inactive | inactive | inactive | inactive | inactive | inactive | inactive | inactive | inactive | inactive | inactive | inactive | –
2 | CC1(C)O[C@@H]2C[C@H]3[C@@H]4CCC5=CC(=O)C=C[C@]5(C)[C@H]4C(O)C[C@]3(C)[C@]2(C(=O)CO)O1 (some centres not stated) | inactive | – | inactive | inactive | inactive | inactive | inactive | inactive | inactive | inactive | inactive | inactive | inactive | inactive | inactive | inactive | inactive | – | inactive | –
3 | CCCSS/C(CCO)=C(/C)N(C=O)Cc1cnc(C)nc1N | – | inactive | inactive | inactive | inactive | inactive | inactive | inactive | inactive | inactive | inactive | inactive | inactive | inactive | inactive | inactive | inactive | inactive | inactive | inactive
4 | C[C@]12CC[C@@H]3c4ccc(O)cc4C[C@@H](CCCCCCCCCS(=O)CCCC(F)(F)C(F)(F)F)C3[C@@H]1CC[C@@H]2O (some centres not stated) | inactive | 2.51 µM (active) | 7.94 µM (active) | – | – | – | – | 8.91 µM (active) | 8.91 µM (active) | 11.2 µM (active) | – | 12 µM (active) | 10.7 µM (active) | – | 3.79 µM (active) | 5.01 µM (active) | 11.2 µM (active) | 2.82 µM (active) | 10 µM (active) | 5.01 µM (active)
5 | CC(=O)CC(c1ccccc1)C1C(=O)Oc2ccccc2C1=O (configuration not stated) | inactive | inactive | inactive | inactive | inactive | inactive | inactive | inactive | inactive | inactive | inactive | inactive | inactive | inactive | inactive | inactive | inactive | inactive | inactive | inactive
6 | CC(=O)OC1C([N+]2(C)CCCCC2)C[C@H]2C3CC[C@H]4C[C@H](OC(C)=O)C([N+]5(C)CCCCC5)CC4(C)C3CCC12C (some centres not stated) | inactive | inactive | inactive | – | – | – | – | inactive | inactive | inactive | – | – | – | – | – | inactive | inactive | inactive | inactive | inactive
7 | CC(=O)C1(O)Cc2c(O)c3c(c(O)c2C(OC2CC(N)C(O)C(C)O2)C1)C(=O)c1c(O)cccc1C3=O (configuration not stated) | – | 4.47 µM (active) | 8.91 µM (active) | 12 µM (active) | – | – | – | 10 µM (active) | 8.91 µM (active) | 10 µM (active) | – | – | – | – | – | 6.31 µM (active) | 11.2 µM (active) | 4.47 µM (active) | 5.62 µM (active) | 2.82 µM (active)
8 | C=C(CC[C@@H](C)[C@H]1CCC2[C@]1(C)CC[C@]13C[C@@]14CCC(OC(=O)/C=C/c1ccc(O)c(OC)c1)C(C)(C)[C@@H]4CC[C@@]23C)C(C)C (some centres not stated) | inactive | inactive | inactive | inactive | inactive | inactive | inactive | inactive | inactive | inactive | inactive | inactive | inactive | inactive | inactive | inactive | inactive | inactive | inactive | inactive
9 | C[C@]12C=CC(=O)N[C@@H]1CC[C@@H]1C2CC[C@]2(C)C(C(=O)Nc3cc(C(F)(F)F)ccc3C(F)(F)F)CC[C@@H]12 (some centres not stated) | – | inactive | inactive | inactive | inactive | inactive | – | inactive | inactive | inactive | – | – | – | inactive | inactive | – | inactive | inactive | inactive | 5.01 µM (active)
10 | Cc1c(C)c2c(c(C)c1O)CCC(C)(CCCC(C)CCCC(C)CCCC(C)C)O2 (configuration not stated) | inactive | inactive | inactive | inactive | inactive | inactive | inactive | inactive | inactive | inactive | inactive | inactive | inactive | inactive | inactive | inactive | inactive | inactive | inactive | inactive
11 | Cc1cc2nc3c(=O)[nH]c(=O)nc-3n(CC(O)C(O)C(O)COP(=O)(O)O)c2cc1C (configuration not stated) | inactive | inactive | inactive | inactive | inactive | inactive | inactive | inactive | inactive | inactive | inactive | inactive | inactive | inactive | inactive | inactive | inactive | inactive | inactive | inactive
12 | Clc1ccc(CS[C@@H](Cn2ccnc2)c2ccc(Cl)cc2Cl)cc1 | inactive | 1.26 µM (active) | 3.16 µM (active) | 5.1 µM (active) | – | 4.55 µM (active) | – | 3.16 µM (active) | 3.98 µM (active) | 3.16 µM (active) | – | 5.73 µM (active) | – | – | 3.22 µM (active) | 3.98 µM (active) | 3.55 µM (active) | 2.82 µM (active) | 3.55 µM (active) | 1.78 µM (active)
13 | CNC1=CN(O)C(c2ccccc2)=c2cc(Cl)ccc2=N1 | inactive | 11.2 µM (active) and inactive | 4.47 µM (active) | 4.26 µM (active) | 4.26 µM (active) and inactive | 4.26 µM (active) | 4.26 µM (active) and 10.7 µM (active) | – | 8.91 µM (active) | 6.31 µM (active) | 4.26 µM (active) | 3.38 µM (active) | 1.69 µM (active) | – | 4.26 µM (active) and inactive | inactive | inactive | – | 3.55 µM (active) | inactive
